The values that follow come from ChEMBL document CHEMBL4513216, “Probing the Open Global Health Chemical Diversity Library for Multistage-Active Starting Points for Next-Generation Antimalarials” (ACS Infect Dis, 2020).

The structures appear in SMILES notation. Among all 69,000 compounds or so, about 8,600 (12%) showed an effect of 50% or more. The sample holds strong results, similar compounds and a random draw of the others, so the mix is not that of the screen.

The subject of the test is Plasmodium berghei. Description: Screen against P. berghei liver stage (PbLuc), transformed with Luciferase, at 10uM. In kind it is functional, HepG2. To be noted: tested at 10 uM.
For `Cc1cc(C)nc(N2CCC(c3cccc(CCC(=O)O)n3)CC2)n1`, the INHIBITION was 4.13%.
For the compound `CSc1nsc(NC(=O)c2cc(C3CC3)nn2C)n1`, the INHIBITION was determined as -64.85%.
On to `Cc1ccsc1C(CNC(=O)c1cc(=O)[nH]c(=O)[nH]1)N(C)C` (centres undefined), for which the INHIBITION came out at -27.5%.
The same measure for `CC(C)CC(=O)N1CC[C@@H]2CN(Cc3cccnc3)S(=O)(=O)[C@@H]2CC1`: 42.1%.
Consider `Cc1cn(-c2ccccc2)nc1NS(=O)(=O)c1ccc(C(=O)O)cc1F`, for which the INHIBITION was -20%.
Turning to `Cc1cc(S(=O)(=O)Nc2onc(C)c2C)sc1C`, the INHIBITION amounted to 87.5%.
For the compound `Cn1cc(-c2ncc3c(c2C(=O)O)CCN(Cc2ccccn2)C3)cn1`, the INHIBITION is reported as 29.4%.
Turning to `Cn1cc(C(=O)N[C@@H]2CN(CC3CCOCC3)[C@@H]3CCCO[C@@H]32)cn1`, the INHIBITION was -14.4%.
`CC(C)(CO)Nc1cc(-c2ccncc2)ncn1`: the INHIBITION is 44.1%.
`Cc1nc2cc(O)nn2c(C)c1CCC(=O)NCCc1nccn1C`: the INHIBITION was 30.6%.
As for `Cc1nc(CO[C@@H]2CN(Cc3ccc(F)cc3)[C@@H]3COC[C@@H]32)cs1`, the INHIBITION was 23.6%.
Under `Cn1ncc2c1C(COCC1CC1)CN(Cc1ccsc1)C2` (centres undefined) stands 4.57%; under `CCC1=NC(SCC(=O)c2ccc(Cl)cc2)c2cc(CC)sc2N1` (centres undefined), 30%.
Under `CCc1cccc(OCCn2cccc(C#N)c2=O)c1` stands 68.3%; under `O=C(N1CCCC1)N1CCC2(CC1)CN(c1cccnc1)C(=O)CO2`, 82.9%.
As for `Cn1c(N2CCOCC2)nc2cc(C(=O)NCC(F)(F)F)ccc21`, the INHIBITION was 20.9%.
Regarding `Cc1c(C(=O)N2C[C@@H](CN(C)CCO)[C@@H](CO)C2)sc2ccccc12`, the INHIBITION amounted to 32.1%.
As to `Cc1ccc(Nc2cc(N3CCN(S(C)(=O)=O)CC3)nc(C)n2)cc1`, the INHIBITION came to -19.7%.
The same measure for `CC(=O)N1CCC(c2cc(C(F)(F)F)nc3nccn23)CC1`: 61.9%.
Take `CC(C)Oc1ccccc1C1CC(=O)Nc2nc(N3CCOCC3)sc21` (centres undefined): the INHIBITION was found to be -41.2%.
As to `O=C(CCC1CCN(Cc2ccncc2)CC1)Nc1ccccc1Cl`, the INHIBITION was found to be 70.1%.
As to `CNCCc1nc2cc(F)ccc2[nH]1`, the INHIBITION is -2.37%.
Take `Cc1ccc(C(=O)N2Cc3ccccc3C2)cc1N1CCNC1=O`: the INHIBITION is given as 2.74%.
The same measure for `O=C(NCc1cccnc1)[C@@H]1CC[C@@H]2[C@@H](CCN2c2ncccn2)O1`: 96.3%; for `Cc1ncsc1C(=O)N(Cc1ccccc1)C1CC1`: 33.45%; for `CC(C)c1nsc(N2CCC(OCCN3CCOCC3)CC2)n1`: 54.6%.
With `COc1ccccc1CN(C)C(=O)C[S+]([O-])Cc1cc(C)on1` (centres undefined), the INHIBITION is 5.29%.
On to `Cc1csc2nc3n(c(=O)c12)CCN(Cc1ccccn1)CC3`, for which the INHIBITION was 1.5%.
The same measure for `O=c1oc(-c2ccc(F)cc2)nn1CN1CCN(CC2CC2)CC1`: 30.6%.
Consider `CSc1ncnc(NCc2ccco2)c1C#N`, for which the INHIBITION is 9%.
With `O=C(CC(F)(F)F)N1C[C@H]2CC[C@@H](C1)N(Cc1ccccc1)C2=O`, the INHIBITION worked out at 26.9%.
In the case of `Cc1nc(C)n(CC2CCCN2CC(=O)NCCc2cccs2)n1` (centres undefined), the INHIBITION is reported as 43.6%.
Turning to `CN(C(=O)Cc1ccc(F)cc1)C1CCN(c2ccccn2)CC1`, the INHIBITION is reported as -1.14%.
In the case of `Cc1nn(C)cc1NC(=O)CN1CCN(C2CCCC2)C(=O)C1`, the INHIBITION is recorded as 19.35%.
For `COc1ccc(C(C)=O)cc1CN1CCn2cccc2C1C` (centres undefined), the INHIBITION was 58.5%.
Regarding `O=C(CCNc1ncccn1)N1CCC(Nc2cccnn2)CC1`, the INHIBITION was 0.411%.
As to `c1ccc2nc(N3CCCC3)c(NCc3nnc4n3CCC4)nc2c1`, the INHIBITION came out at 16.1%.
For `CC(=O)N(C)CCc1nc(-c2cc(C(N)=O)co2)cs1`, the INHIBITION is -91.4%.
In the case of `COc1cccc(-c2ncc(CN3CC[C@@H]4CC[C@H](C3)N4)s2)c1`, the INHIBITION turned out to be 46.1%.
For the compound `CC(C)(C)c1cnc(CN2CCC(NC(=O)Nc3ccccc3)CC2)o1`, the INHIBITION was 39.4%.
Under `CC(C)CNC(=O)CNC(=O)Nc1cccc(Cl)c1-n1cccn1` stands -29.2%.
Under `CCCS(=O)(=O)N1CCC2(CC1)CN(CC1CCOC1)c1ccccc12` (centres undefined) stands 87.4%.
Consider `CCn1cc(CNc2ccc(N(C)CCOC)cn2)cn1`, for which the INHIBITION was 57.2%.
Take `CC(=O)N1CCC(c2nccnc2Oc2ccccc2)CC1`: the INHIBITION is 39.2%.
The same measure for `CC(=O)N1CCC2(CC1)CCN(S(=O)(=O)c1ccccc1)C2`: -18.4%; for `O=C(NCCN1CCOCC1)c1cc(COc2ccccc2F)[nH]n1`: 63.7%.
For `Cn1ccc2cc(CC3COCCN(C(=O)c4cccnc4)C3)ccc21` (centres undefined), the INHIBITION is 29.61%.
As for `Cc1csc(N2CCN(CC(=O)Nc3cc(C)nn3C)CC2C)n1` (centres undefined), the INHIBITION is 12.96%.
Under `Cc1csc(C2(NCc3nnc(-c4ccco4)o3)CCCC2)n1` stands 32.9%; under `CCCn1cc(NC(=O)c2ccc(S(C)(=O)=O)cc2)ccc1=O`, -5.65%.
For the compound `CN1C(=O)CCCC12CCCN(Cc1nccs1)C2` (centres undefined), the INHIBITION is given as 16.9%.
Consider `O=C1CCCN1CCC1CCCCN1C(=O)c1ccc(SCCO)cc1` (centres undefined), for which the INHIBITION amounted to 58.2%.
Take `CC(C)CNC(=O)c1cn(C(C)C)cc2c(=O)[nH]nc1-2`: the INHIBITION was determined as 36.8%.
Turning to `COc1cccc2cc(CNC(=O)N3CCCC(O)C3)oc12` (centres undefined), the INHIBITION is reported as 42.7%.
Regarding `Cc1cc(CN2CCC(c3cc(Cc4ccccc4)n[nH]3)CC2)[nH]n1`, the INHIBITION is recorded as 30.9%.
In the case of `CC1C(=O)NCCN1CCOc1ccc(C#N)cc1` (centres undefined), the INHIBITION is listed as -17.2%.
As to `COc1cccc(OC2CN(C(=O)CCn3cnc4ccccc43)C2)c1`, the INHIBITION is recorded as 70%.
On to `CN1CCN(Cc2ccc(-c3ccc(-c4ccn[nH]4)cc3)nc2)CC1`, for which the INHIBITION is 54.9%.
For `Cc1nccn1-c1ccc(=O)n(CCNC(=O)c2c(F)cccc2Cl)n1`, the INHIBITION is 6.67%.
On to `CCC(=O)NC(c1ccc(C)cc1)c1cccc(S(C)(=O)=O)c1` (centres undefined), for which the INHIBITION is given as 34.7%.
The same measure for `CCn1cc(NC(=O)CN2CCC(Oc3ccc(F)cc3)CC2)c(C)n1`: 58%; for `CCc1csc(NC(=O)Nc2c(C)n[nH]c2C)n1`: -1.79%; for `CCc1cc(N2CCC(NCc3ccc(C)o3)CC2)ncn1`: -24.9%.
Under `CCC(CNC(=O)c1cc(OC)ccc1Br)N1CCc2ccccc2C1` (centres undefined) stands 33.5%; under `CN(Cc1nccn1CC(F)(F)F)C(=O)c1ccc2c(c1)OCO2`, 6.33%; under `CN(C)S(=O)(=O)Nc1ccc(Oc2ccc3c(c2)OCO3)cc1`, 41.2%.
Regarding `CC(C)c1nc(N2CCC(N3CCSCC3)CC2)c2cnn(C)c2n1`, the INHIBITION amounted to 21.1%.
Under `Cc1ncsc1CCN(C)C(=O)CN1CCOc2ccccc2C1` stands 40.5%; under `CCn1ccnc1CNCC(c1ccc(C)s1)N1CCOCC1` (centres undefined), 60.3%.
